Holding throughout (assay): DAPPL (digital affinity profiling via proximity ligation, sequencing); 10 mM Tris-HCl pH 7.5, 50 mM NaCl, 1 mM DTT, 4% glycerol, room temperature, 30 min; GST-TFs on glutathione beads, 16-mer random dsDNA library, 0.1% formaldehyde crosslink after washing; high values mean tight binding
What all share (conditions): protein: recombinant; tags: N-terminal GST; dsDNA, one strand shown

One test deals with T1, FLI1 (Homo sapiens, UniProt Q01543 1-452).
T1 sequence: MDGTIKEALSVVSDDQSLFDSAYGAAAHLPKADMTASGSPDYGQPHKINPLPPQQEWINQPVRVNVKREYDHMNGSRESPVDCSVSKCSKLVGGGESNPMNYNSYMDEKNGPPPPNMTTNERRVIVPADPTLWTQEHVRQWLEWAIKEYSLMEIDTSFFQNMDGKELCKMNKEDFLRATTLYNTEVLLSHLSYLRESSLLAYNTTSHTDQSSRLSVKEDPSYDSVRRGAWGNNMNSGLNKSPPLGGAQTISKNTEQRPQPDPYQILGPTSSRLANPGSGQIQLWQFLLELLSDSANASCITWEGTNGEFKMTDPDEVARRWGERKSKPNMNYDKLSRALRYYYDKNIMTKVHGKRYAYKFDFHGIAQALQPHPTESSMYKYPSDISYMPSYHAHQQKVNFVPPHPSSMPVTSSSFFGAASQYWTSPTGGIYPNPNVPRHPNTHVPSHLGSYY
The gist of the method:
(§1)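 Beads coated with glutathione captured GST-fused human transcription factors that had been expressed in yeast, and the factors were then given DNA barcodes and pooled with a tag-only sample. The pools were incubated with 200 nmole of a random double-stranded 16-mer DNA library in Tris/NaCl/DTT/glycerol buffer for 30 min at room temperature, washed, crosslinked with 0.1% formaldehyde and proximity-ligated with BsaI/T4 ligase at 37 °C for 1 h. PCR amplification and Illumina NextSeq500 sequencing came last. Binding signal is each hexamer's read frequency for a factor divided by its frequency for the tag-only sample.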

A further test addresses T2, ELK1 (Homo sapiens, UniProt P19419 1-428).
T2 sequence: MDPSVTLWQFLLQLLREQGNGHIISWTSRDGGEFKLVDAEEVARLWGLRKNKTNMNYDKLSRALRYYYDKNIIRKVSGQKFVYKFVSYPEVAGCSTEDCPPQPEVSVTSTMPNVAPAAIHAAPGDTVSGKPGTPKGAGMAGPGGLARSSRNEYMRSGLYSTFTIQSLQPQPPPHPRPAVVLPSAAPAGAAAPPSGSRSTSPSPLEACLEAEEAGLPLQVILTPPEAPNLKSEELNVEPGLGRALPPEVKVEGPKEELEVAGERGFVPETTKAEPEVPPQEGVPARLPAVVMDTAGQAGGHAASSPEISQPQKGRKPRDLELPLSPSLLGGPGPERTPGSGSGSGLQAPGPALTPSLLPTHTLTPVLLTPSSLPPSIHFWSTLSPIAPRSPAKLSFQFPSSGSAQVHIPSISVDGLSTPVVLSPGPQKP
In outline:
as §1

The target in a further test is T3, GABPA (Homo sapiens, UniProt Q06546 1-454).
T3 sequence: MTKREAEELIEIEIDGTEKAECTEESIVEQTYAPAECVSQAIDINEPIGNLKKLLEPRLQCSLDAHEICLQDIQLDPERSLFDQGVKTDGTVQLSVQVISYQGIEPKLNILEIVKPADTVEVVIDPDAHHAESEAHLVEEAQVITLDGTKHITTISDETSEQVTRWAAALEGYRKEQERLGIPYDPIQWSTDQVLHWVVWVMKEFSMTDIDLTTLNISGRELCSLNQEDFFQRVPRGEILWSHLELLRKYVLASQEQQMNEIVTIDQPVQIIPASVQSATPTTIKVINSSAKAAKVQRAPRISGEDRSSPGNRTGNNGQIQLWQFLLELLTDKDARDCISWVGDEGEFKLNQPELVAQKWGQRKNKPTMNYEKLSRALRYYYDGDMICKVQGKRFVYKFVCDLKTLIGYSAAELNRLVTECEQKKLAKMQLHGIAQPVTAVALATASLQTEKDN
In outline:
as §1

The next test deals with T4, ERG (Homo sapiens, UniProt P11308 1-479).
T4 sequence: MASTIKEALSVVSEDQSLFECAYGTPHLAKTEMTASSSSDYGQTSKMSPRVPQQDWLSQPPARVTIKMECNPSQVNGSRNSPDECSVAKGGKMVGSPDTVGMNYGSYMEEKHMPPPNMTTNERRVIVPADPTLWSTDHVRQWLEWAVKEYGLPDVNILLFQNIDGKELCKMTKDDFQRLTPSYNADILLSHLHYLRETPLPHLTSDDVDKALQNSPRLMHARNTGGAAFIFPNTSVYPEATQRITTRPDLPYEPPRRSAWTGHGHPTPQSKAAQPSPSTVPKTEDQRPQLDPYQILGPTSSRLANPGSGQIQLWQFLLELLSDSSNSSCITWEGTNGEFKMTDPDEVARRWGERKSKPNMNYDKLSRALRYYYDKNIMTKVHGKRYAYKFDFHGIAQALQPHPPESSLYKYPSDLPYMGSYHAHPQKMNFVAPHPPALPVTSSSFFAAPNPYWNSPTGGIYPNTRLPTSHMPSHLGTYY
In outline: as §1

The next test deals with ELF1 (Homo sapiens, UniProt P32519 1-619). The gist of the method:
as §1

The target in another test is T5, EHF (Homo sapiens, UniProt Q9NZC4 1-300).
T5 sequence: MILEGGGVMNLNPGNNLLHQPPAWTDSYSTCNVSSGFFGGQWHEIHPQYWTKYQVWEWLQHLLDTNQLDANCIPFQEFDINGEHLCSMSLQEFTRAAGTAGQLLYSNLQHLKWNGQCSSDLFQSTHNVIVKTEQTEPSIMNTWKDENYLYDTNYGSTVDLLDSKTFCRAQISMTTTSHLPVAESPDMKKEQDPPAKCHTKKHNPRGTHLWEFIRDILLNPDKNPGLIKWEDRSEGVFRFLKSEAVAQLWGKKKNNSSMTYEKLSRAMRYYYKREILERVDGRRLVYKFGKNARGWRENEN
The gist of the method: as §1

The next test deals with SPI1 (Homo sapiens, UniProt P17947 1-270). In outline:
as §1

Another test deals with SPIB (Homo sapiens, UniProt Q01892 1-262). In outline: as §1
A further test deals with T6, ELK3 (Homo sapiens, UniProt P41970 1-407).
T6 sequence: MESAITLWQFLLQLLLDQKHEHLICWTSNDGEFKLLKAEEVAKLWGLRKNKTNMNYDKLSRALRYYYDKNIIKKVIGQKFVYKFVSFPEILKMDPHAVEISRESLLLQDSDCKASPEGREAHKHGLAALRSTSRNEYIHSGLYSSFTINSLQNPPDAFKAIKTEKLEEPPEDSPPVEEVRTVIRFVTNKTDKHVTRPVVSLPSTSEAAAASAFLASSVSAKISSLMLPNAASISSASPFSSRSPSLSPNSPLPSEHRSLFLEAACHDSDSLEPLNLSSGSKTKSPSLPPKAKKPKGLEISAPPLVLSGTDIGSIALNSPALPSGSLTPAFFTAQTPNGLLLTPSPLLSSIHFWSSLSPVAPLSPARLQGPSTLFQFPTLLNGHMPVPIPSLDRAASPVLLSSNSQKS
The gist of the method: as §1

A further test addresses T7, FEV (Homo sapiens, UniProt Q99581 1-238).
T7 sequence: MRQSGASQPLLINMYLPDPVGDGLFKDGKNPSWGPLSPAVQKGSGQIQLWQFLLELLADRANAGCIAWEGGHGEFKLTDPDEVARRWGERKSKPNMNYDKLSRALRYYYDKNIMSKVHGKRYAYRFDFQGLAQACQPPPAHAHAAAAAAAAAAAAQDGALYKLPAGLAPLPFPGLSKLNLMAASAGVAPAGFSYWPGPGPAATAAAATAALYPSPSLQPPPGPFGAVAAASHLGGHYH
In outline:
as §1

The target in the next test is ETV5 (Homo sapiens, UniProt P41161 1-510). The gist of the method: as §1
The next test addresses T8, SPIC (Homo sapiens, UniProt Q8N5J4 1-248).
T8 sequence: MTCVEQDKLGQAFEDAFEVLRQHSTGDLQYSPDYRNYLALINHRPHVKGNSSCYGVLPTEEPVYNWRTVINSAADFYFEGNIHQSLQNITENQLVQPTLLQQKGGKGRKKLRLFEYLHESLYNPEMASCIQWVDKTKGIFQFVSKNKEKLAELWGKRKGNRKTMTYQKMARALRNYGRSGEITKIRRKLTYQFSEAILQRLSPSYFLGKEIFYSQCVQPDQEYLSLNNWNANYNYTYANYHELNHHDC
In outline:
as §1

For another test, the target named is ELF4 (Homo sapiens, UniProt Q99607 1-663). In outline: as §1
The target of the next test is T9, ELK4 (Homo sapiens, UniProt P28324-2 1-405).
T9 sequence: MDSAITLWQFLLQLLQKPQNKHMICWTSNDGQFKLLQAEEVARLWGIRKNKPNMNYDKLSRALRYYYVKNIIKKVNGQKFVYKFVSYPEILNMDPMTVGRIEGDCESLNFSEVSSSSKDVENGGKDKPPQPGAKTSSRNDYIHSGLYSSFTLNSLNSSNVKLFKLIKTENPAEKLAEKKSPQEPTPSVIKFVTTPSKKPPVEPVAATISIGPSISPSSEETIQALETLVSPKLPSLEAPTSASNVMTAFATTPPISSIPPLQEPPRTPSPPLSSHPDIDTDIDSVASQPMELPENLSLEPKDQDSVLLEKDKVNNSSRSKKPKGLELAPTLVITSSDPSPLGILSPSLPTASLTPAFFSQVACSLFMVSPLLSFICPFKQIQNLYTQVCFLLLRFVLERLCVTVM
The gist of the method: as §1

The target of another test is T10, ETV2 (Homo sapiens, UniProt O00321 1-342).
T10 sequence: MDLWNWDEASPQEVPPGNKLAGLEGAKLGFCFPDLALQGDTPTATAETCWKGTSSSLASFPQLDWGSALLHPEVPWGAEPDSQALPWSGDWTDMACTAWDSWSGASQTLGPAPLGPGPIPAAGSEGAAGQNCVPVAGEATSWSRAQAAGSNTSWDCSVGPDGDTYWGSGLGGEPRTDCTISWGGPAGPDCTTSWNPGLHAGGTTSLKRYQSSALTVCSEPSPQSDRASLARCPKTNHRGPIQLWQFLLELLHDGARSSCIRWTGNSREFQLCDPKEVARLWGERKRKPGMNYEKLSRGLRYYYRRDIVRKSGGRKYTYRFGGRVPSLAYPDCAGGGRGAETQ
In outline:
as §1

A further test concerns the target ETV1 (Homo sapiens, UniProt P50549 1-477). In outline:
as §1

ETV1, sequence (P50549 whole entry): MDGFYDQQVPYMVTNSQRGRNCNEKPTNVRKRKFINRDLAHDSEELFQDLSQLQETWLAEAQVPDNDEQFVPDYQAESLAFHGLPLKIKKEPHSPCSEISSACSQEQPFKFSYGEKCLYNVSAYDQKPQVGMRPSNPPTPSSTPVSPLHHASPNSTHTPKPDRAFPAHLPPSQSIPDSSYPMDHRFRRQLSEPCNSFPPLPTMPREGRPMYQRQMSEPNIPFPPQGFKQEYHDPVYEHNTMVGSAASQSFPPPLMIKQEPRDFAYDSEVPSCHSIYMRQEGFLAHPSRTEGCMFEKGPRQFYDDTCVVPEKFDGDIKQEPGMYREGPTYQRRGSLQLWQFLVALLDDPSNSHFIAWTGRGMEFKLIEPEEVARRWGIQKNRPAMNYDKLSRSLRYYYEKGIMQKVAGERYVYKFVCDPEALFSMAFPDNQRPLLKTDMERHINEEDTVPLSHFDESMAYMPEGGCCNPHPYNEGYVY
ETV5, sequence (P41161 whole entry): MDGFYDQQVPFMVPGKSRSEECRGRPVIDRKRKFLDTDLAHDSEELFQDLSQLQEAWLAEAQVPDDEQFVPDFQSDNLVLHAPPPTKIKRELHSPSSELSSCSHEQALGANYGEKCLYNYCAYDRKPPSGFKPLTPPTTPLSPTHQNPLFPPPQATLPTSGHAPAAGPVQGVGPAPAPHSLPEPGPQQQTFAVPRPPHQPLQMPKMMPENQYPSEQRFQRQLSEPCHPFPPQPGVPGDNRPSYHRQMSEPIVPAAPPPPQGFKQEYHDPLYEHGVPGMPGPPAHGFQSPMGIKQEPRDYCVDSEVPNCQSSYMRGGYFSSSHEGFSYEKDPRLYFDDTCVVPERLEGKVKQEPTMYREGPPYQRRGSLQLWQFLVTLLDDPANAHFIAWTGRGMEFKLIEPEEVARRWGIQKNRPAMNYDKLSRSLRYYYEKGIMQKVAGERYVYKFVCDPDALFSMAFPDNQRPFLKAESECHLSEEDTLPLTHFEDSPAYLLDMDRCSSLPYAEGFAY
ELF4, sequence (Q99607 whole entry): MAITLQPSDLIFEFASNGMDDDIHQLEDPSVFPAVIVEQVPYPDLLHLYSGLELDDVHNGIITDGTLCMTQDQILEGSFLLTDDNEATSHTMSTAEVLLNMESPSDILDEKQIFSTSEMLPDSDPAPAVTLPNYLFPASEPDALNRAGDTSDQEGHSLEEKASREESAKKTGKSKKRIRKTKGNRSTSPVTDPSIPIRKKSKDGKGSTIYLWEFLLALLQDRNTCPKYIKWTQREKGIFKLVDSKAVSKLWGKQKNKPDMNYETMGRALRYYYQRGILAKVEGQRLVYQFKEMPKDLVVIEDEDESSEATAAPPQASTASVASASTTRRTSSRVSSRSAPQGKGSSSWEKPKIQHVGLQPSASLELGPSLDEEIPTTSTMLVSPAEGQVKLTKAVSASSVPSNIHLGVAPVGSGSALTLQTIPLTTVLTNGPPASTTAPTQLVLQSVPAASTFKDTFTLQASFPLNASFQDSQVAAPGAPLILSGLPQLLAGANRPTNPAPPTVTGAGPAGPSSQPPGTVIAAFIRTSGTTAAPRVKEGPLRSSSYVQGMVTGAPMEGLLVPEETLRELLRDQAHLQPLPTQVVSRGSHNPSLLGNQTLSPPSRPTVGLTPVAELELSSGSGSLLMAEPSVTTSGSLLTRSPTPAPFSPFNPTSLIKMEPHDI
SPIB, sequence (Q01892 whole entry): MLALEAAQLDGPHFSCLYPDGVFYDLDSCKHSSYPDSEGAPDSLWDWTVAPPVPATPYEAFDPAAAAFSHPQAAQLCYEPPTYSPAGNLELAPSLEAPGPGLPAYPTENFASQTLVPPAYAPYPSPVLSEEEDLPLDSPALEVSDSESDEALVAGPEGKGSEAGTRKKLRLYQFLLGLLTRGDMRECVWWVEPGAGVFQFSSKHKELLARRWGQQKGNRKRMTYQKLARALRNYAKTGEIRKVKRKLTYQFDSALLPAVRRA
ELF1, sequence (P32519 whole entry): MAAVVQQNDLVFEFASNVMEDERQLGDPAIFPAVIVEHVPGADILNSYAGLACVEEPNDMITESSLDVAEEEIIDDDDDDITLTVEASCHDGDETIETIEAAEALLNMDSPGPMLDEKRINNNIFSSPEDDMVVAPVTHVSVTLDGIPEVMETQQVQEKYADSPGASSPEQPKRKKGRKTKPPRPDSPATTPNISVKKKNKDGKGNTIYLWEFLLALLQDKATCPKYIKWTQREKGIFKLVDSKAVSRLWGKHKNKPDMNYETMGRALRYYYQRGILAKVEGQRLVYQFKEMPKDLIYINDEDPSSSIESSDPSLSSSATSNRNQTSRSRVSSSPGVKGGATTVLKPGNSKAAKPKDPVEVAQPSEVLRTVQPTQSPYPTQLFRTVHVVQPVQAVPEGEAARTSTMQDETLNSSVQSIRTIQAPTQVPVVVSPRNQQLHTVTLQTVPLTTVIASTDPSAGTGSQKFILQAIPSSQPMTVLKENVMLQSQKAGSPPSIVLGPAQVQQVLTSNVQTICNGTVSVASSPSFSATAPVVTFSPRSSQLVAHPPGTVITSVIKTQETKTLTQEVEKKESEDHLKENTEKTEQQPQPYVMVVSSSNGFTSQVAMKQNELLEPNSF

Regarding ACACTG, the binding signal with FLI1 is 1.08 fold enrichment (6-mer frequency, TF over GST control); in the test with ELK1, 1.13 fold enrichment (6-mer frequency, TF over GST control); with GABPA it was 1.13 fold enrichment (6-mer frequency, TF over GST control); with ERG, 1.07 fold enrichment (6-mer frequency, TF over GST control); with ELF1, 1.09 fold enrichment (6-mer frequency, TF over GST control); with EHF it was 1.11 fold enrichment (6-mer frequency, TF over GST control). Further, the binding signal with SPI1 was 1.07 fold enrichment (6-mer frequency, TF over GST control); with SPIB it was 1.04 fold enrichment (6-mer frequency, TF over GST control); with ELK3, 1.04 fold enrichment (6-mer frequency, TF over GST control); in the test with FEV, 1.01 fold enrichment (6-mer frequency, TF over GST control); with ETV5, 1.07 fold enrichment (6-mer frequency, TF over GST control); with SPIC, 1.3 fold enrichment (6-mer frequency, TF over GST control). Moreover, the binding signal in the test with ELF4 was 1.03 fold enrichment (6-mer frequency, TF over GST control); with ELK4, 1.14 fold enrichment (6-mer frequency, TF over GST control); with ETV2, 1.04 fold enrichment (6-mer frequency, TF over GST control); with ETV1, 1.15 fold enrichment (6-mer frequency, TF over GST control).
